# A number with no mark means an inactive call. Results filed as inconclusive are left out. Where a call stands in place of a potency, no number is given. Activity calls are given as the source filed them. Unless noted, the call rests on the fitted dose curve; in most records, active means well fitted curve in the direction sought with a large enough effect; inconclusive means small, poorly fitted or top-dose-only effect, or another doubt; inactive means no such curve, though single readings can be large; an effect the other way counts as inactive or inconclusive.
# Columns and labels:
# [1] = molecular target: Pyruvate kinase (Leishmania mexicana) (UniProt Q27686); test: qHTS Validation Assay for Inhibitors of Leishmania Mexicana Pyruvate Kinase (AID 945)
# Pyruvate kinase (Leishmania mexicana), sequence (Q27686 2-499 E452W): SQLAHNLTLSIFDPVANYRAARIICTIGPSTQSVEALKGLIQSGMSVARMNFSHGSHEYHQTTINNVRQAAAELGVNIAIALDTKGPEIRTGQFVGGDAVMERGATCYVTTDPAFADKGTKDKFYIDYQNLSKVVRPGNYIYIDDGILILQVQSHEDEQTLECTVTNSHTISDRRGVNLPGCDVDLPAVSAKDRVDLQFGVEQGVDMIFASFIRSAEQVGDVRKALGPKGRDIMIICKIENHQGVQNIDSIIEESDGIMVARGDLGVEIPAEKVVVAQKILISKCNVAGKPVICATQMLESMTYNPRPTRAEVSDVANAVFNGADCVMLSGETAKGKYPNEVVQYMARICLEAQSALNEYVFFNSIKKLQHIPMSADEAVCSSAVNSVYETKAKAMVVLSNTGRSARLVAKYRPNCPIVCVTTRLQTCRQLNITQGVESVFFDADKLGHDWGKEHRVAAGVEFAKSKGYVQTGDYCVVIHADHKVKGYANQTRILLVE
# In short: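 Substrate mix (0.5 mM PEP, 0.1 mM ADP, 7 mM MgCl2, 50 mM KCl, pH 7.2 imidazole) received compound by pin tool, then 0.2 nM LmPYK E451W. After 1 h at room temperature, PKLight was added and luminescence measured.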
# [2] = molecular target: Pyruvate kinase PKM (Homo sapiens) (UniProt P14618); test: qHTS Assay for Activators of Human Muscle Pyruvate Kinase (AID 954; active means well fitted curve in the direction sought with a large enough effect, not every such curve was filed as active)
# Pyruvate kinase PKM (Homo sapiens), sequence (P14618 whole entry, looked up): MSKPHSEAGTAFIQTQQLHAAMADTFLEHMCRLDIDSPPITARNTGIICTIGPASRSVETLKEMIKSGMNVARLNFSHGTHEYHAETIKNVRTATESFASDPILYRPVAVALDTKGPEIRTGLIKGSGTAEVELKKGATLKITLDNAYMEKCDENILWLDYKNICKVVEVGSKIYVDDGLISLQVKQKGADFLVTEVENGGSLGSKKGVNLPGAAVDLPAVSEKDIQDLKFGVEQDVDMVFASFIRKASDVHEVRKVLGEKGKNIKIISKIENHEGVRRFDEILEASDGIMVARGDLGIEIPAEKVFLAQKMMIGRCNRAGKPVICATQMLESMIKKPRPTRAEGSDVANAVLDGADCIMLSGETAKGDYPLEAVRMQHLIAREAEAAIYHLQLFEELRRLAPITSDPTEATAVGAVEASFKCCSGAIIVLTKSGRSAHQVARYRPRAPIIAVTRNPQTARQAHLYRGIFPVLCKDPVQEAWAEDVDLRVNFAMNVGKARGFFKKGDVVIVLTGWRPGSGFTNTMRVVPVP
# In short: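 Luminescence from a luciferase ATP-detection/stop reagent reported PKM2 activity. Reactions contained 0.1 nM purified human enzyme, 0.5 mM PEP, 0.1 mM ADP and 7 mM MgCl2 at pH 7.2, run 1 h at RT.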
# [3] = molecular target: Alpha-galactosidase (Coffea arabica) (UniProt Q42656); test: Counterscreen for Glucocerebrosidase Inhibitors: qHTS Assay for Coffee Bean alpha-Galactosidase at pH 4.5 (AID 957); further: series mostly up to about 77 µM
# Alpha-galactosidase (Coffea arabica), sequence (Q42656 whole entry, looked up): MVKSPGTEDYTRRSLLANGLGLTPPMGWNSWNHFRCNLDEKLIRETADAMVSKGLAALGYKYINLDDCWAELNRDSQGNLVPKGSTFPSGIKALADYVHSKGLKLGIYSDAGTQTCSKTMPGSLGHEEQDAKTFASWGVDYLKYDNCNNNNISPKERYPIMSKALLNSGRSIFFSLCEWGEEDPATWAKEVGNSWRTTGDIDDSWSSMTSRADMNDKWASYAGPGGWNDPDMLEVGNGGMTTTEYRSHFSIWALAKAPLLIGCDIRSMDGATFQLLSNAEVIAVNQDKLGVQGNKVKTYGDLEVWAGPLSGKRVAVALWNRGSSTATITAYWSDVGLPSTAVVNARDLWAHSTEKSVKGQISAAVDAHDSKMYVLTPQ
# In short: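 Coffee bean alpha-galactosidase 2 nM, substrate 4-MU-alpha-Gal 80 uM, pH 4.5 citrate/Tween-20, 20 min RT. Cpd titration 0.7 nM–77 uM. Stop pH 10, fluorescence 365/440 nm; Hill-equation AC50.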
# [4] = molecular target: Alpha-galactosidase A (Homo sapiens) (UniProt P06280); test: Counterscreen for Glucocerebrosidase Inhibitors: qHTS Assay for Human alpha-Galactosidase at pH 4.5 (AID 992)
# Alpha-galactosidase A (Homo sapiens), sequence (P06280 whole entry, looked up): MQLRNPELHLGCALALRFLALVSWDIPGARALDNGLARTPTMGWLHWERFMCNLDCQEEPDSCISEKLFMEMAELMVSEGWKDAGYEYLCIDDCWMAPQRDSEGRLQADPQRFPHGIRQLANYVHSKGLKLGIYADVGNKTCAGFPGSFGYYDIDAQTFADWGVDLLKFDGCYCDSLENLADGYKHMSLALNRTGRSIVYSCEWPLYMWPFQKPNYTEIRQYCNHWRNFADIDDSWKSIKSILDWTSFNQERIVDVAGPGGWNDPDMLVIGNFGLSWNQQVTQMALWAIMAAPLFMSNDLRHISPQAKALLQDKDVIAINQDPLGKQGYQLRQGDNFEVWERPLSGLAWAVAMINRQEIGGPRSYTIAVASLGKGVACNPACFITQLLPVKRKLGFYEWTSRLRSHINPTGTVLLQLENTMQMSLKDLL
# In short: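 Enzyme at 2 nM final was combined with compound (0.7 nM to 77 uM) and 80 uM 4-methylumbelliferyl alpha-D-galactopyranoside in 50 mM citric acid, 0.005% Tween-20, pH 4.5. After 20 min at room temperature, fluorescence was read (Ex 365/Em 440 nm); AC50 came from Hill fits.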
# [5] = molecular target: alpha-glucosidase (Oryza sativa, rice) (UniProt Q653V4); test: Counterscreen for Glucocerebrosidase Inhibitors: qHTS Assay for Rice alpha-Glucosidase at pH 5.0 (AID 997)
# In short: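 Rice alpha-glucosidase (4 nM final) with 400 uM 4-methylumbelliferyl-alpha-D-glucopyranoside in citrate buffer pH 5.0, 20 min at room temperature, stopped at pH 10; fluorescence 365/440 nm, compounds 0.7 nM–77 uM, AC50 from Hill fits.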
# [6] = NCATS anti-infectives library activity on HEK293 viability as a counter-qHTS vs the C. elegans viability qHTS (AID 1745854);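 further: HEK293 cells exposed to compounds for 24 hr before the viability read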
# In short: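 Compounds were acoustically plated (several concentrations, 1:5, final up to 41.7 uM), then 1500 HEK293 cells added per well and incubated 24 hr at 37C, 5% CO2. CellTiter-Glo was added and luminescence read after 10 min.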
# [7] = qHTS Assay for Identification of Small Molecule Agonists for Hypoxia Response Element Signaling Pathway (AID 914; active means well fitted activation curve with a large enough effect in the signal ratio, with a control signal flat, not every such curve was filed as active; the % refers to the signal ratio); conditions: ME-180 (cervical carcinoma) HRE-bla reporter, beta-lactamase ratio, CoCl2, 17 h; activation: hits give high values
# Source text: NIH Molecular Libraries Screening Centers Network [MLSCN]
# NIH Chemical Genomics Center [NCGC]
# Hypoxia-inducible factor-1 (HIF-1) is the major hypoxia-regulated transcription factor that controls cellular responses to low oxygen concentration. HIF-1 is composed of two subunits: hypoxia responsive HIF-1 alpha and constitutively expressed HIF-1 beta, which is also known as aryl hydrocarbon receptor nuclear translocator. During hypoxic conditions, HIF-1 alpha heterodimerizes with HIF-1 beta and translocates into the nucleus where the HIF-1 complex binds to the hypoxia-response element (HRE) and activates expression of target genes such as VEGF (vascular endothelial growth factor). HIF-1 alpha protein levels are elevated in many solid tumors, including those of the cervix and brain. Within tumors, cells that are the greatest distance from blood vessels and therefore the most hypoxic express the highest levels of HIF-1 alpha. Therapeutic blockade of the HIF-1 signaling pathway in cancer cells therefore provides an attractive strategy for development of anticancer drugs.
# Using a beta-lactamase reporter-gene under control of the hypoxia response element, a cell-based assay [CellSensor(TM) HRE-bla ME-180 developed by Invitrogen Corp.] was used to measure hypoxia-induced signaling. Library compounds were measured for their ability to positively modulate the action of EC50 CoCl2 on reporter gene activity. Compounds were screened in a titration series in 1536-well format. Positive modulators were identified based on the AC50 values derived from the screening data.
# NCGC Assay Protocol Summary:
# 2500 cells/5uL in Opti-MEM medium containing 0.5% dialyzed FBS, 0.1 mM NEAA, 1 mM sodium pyruvate and 10 mM HEPES was dispensed into 1536-well plates and cells were cultured at 37 degrees Celsius overnight. Next day 23 nL of compounds or DMSO were delivered to each well using a pin tool, and 1uL of EC50 level of CoCl2, or EC100 level of CoCl2, or assay medium was added. And then the plates were incubated at 37 degrees Celsius for 17 hours. 1 uL of CCF4-dye mixture was added to each well. After incubated at room temperature for 2.5 hours the plates were measured on an EnVision plate reader at Excitation 405nm, Emission1=460nm and Emission 2=530nm. The %Activity was determined from the ratio of 460nm/530nm.
compound,measurement,setting,value
C=CCN1CCC2(C)c3cc(O)ccc3C[C@H]1[C@H]2C,outcome,[1],inactive
same,outcome,[2],inactive
same,outcome,[3],inactive
same,outcome,[4],inactive
same,outcome,[5],inactive
CN1Cc2c(ccc3c2OCO3)[C@@H]2[C@H]1c1cc3c(cc1C[C@@H]2O)OCO3,Potency,[6],inactive
CN(C)[C@@H]1C(=O)C(C(N)=O)=C(O)[C@@]2(O)C(=O)C3=C(O)c4c(O)ccc(Cl)c4[C@@](C)(O)C3C[C@@H]12 (some centres not stated),activation,[7],4.51%
